# Values without a mark were called inactive. Calls of active or inactive are those of the source. Calls follow the shape of the dose curve; as a rule, active = well fitted curve in the direction sought with a large enough effect (not every such curve was filed as active); inconclusive = small, poorly fitted or top-dose-only effect, or effect the other way, or another doubt; inactive = no such curve, though single readings can be large or run the other way.
# Molecular target: Pyruvate kinase PKM (Homo sapiens) (UniProt P14618)
# Sequence (P14618 whole entry, looked up): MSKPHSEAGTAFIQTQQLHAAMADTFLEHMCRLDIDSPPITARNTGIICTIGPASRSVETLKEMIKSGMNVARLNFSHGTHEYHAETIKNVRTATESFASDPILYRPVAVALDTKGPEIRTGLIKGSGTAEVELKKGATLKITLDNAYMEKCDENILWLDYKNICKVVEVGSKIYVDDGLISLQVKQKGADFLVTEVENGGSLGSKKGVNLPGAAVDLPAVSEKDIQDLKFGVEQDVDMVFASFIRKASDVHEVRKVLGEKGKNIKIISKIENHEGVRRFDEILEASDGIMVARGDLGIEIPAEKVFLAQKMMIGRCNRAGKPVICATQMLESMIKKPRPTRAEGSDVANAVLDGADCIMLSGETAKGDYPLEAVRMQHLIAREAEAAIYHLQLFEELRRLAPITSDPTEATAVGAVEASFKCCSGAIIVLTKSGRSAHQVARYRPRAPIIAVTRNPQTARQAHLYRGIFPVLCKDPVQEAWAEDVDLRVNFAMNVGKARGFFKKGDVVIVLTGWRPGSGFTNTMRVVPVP
# Assay: qHTS Assay for Activators of Human Muscle Pyruvate Kinase (AID 954);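 also: 0% = uninhibited enzyme and -100% = no enzyme or full thiadiazolimine inhibition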
# Details: purified human muscle pyruvate kinase, luciferase-coupled luminescence, 1 h; series mostly up to 57.5 µM; activity change, negative = inhibition: at the top concentration
# In short: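 A coupled luminescent readout tracked ATP made from ADP by purified PKM2. Final conditions included 0.1 nM enzyme, PEP and ADP at 0.5 and 0.1 mM, pH 7.2 imidazole buffer with BSA, and a one-hour room-temperature reaction.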
SMILES,"activity change, negative = inhibition [%]",outcome
OCc1cc(C(O)CNCCCCCCOCCCCc2ccccc2)ccc1O (configuration not stated),-28.4,
CN(C)CCCN1c2ccccc2CCc2ccccc21,-18.4,
CCCn1cnc2c1c(=O)n(CCCCC(C)=O)c(=O)n2C,-19.5,
N=c1c[n+](N2CCOCC2)[n-]o1,-31.3,
OCCN1CCN(CCCN2c3ccccc3Sc3ccc(Cl)cc32)CC1,-14,
CC1=C(CC(=O)O)c2cc(F)ccc2/C1=C\c1ccc(S(C)=O)cc1 (configuration not stated),-12.1,
NC1CCN(c2cccc(Cl)n2)CC1,-13.1,
CCCCCCCCCCCCCCCC(=O)NCCO,-6.28,
C[C@]12CC[C@@H]3c4ccc(O)cc4CC[C@H]3[C@@H]1CCC2=O,5.1,
C=Cc1c(C)c2cc3[nH]c(cc4nc(cc5nc(cc1[nH]2)C(C)=C5CCC(=O)O)C(CCC(=O)O)=C4C)c(C)c3C=C,-12.6,
CC1=C(CC(=O)O)c2cc(F)ccc2/C1=C\c1ccc(S(C)(=O)=O)cc1,-8.14,
CC(C)C(=O)c1c(C(C)C)nn2ccccc12,10.3,
COC(=O)C1=C(C)NC(C)=C(C(=O)OC)C1c1ccccc1[N+](=O)[O-],-19.3,
C#CCN(C)Cc1ccccc1,-21.9,
COc1ccc(Cl)cc1C(=O)NCCc1ccc(S(=O)(=O)NC(=O)NC2CCCCC2)cc1,-5.44,
Cc1cc(N)c2ccccc2[n+]1CCCCCCCCCC[n+]1c(C)cc(N)c2ccccc21,-13.2,
CN(C)CCCN1c2ccccc2Sc2ccc(Cl)cc21,15.1,
NC(N)=NCCC[C@H](N)C(=O)O,14.6,
Nc1cc(=O)[nH]c(N)n1,-10.2,
CCN(CC)CCNC(=O)c1cc(Cl)c(N)cc1OC,-25.4,
CCN(CC)CCOC(=O)C1(C2CCCCC2)CCCCC1,-26.6,
CC(C)NC[C@H](O)c1ccc(O)c(O)c1,,inactive

# From PubChem BioAssay (NCATS)
